# The full data set covers some 8,800 targets. This sample favours those with a hit. About 0.5% of all pairs of compound and target were hits. A number with no mark means an inactive call.
# Tests used:
# Experiment in all cases: log2 fold change, soluble protein after heating vs DMSO (PISA); higher = thermal stabilisation; K562 lysate, 10 uM; active = over 0.2 and 3.5 SD of the protein, either way, in both replicates (recomputed)
# ibrutinib = compound: C=CC(=O)N1CCC[C@@H](n2nc(-c3ccc(Oc4ccccc4)cc3)c3c(N)ncnc32)C1 [ibrutinib]
# How it was run: (§1)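 Soluble protein was defined as the supernatant remaining after 21,000xg for 90 min, following pooling of heated aliquots and adjustment to 0.5% NP-40 at 4°C. Before that, crude K562 extract at 1 mg/mL protein in PBS pH 7.4 with 1 mM MgCl2 was treated with 10 μM compound for 30 min and heated for 3 min across 48°C-58°C. Quantification used TMTpro 16plex LC-MS/MS with channel sums equalised, and values are log-two fold changes in thermal stability relative to solvent controls from duplicates.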
# [1] = compound: CC(=O)c1cnc2ccc(-c3cc(Cl)c(O)c(Cl)c3)nc2c1N[C@H]1CC[C@H](CN(C)C)CC1
# How it was run: as §1
# ralimetinib = compound: CC(C)(C)Cn1c(N)nc2ccc(-c3[nH]c(C(C)(C)C)nc3-c3ccc(F)cc3)nc21 [ralimetinib]
# How it was run: as §1
# [2] = compound: CC(C)(O)CC(=O)NCCn1ccc2ncnc(Nc3ccc(Oc4cccc(C(F)(F)F)c4)c(Cl)c3)c21
# How it was run: as §1
# [3] = compound: CC(C)C1=C2N=C(C=C(N2N=C1)NCC3=CC=CC=C3)NCCCCCCN
# How it was run: as §1
# [4] = compound: CC1=C(C(CC(=O)N1)C2=CC=C(C=C2)C(F)(F)F)C(=O)NC3=C(C=C4C(=C3)C=NN4)F
# How it was run: as §1
# [5] = compound: CC1=C(C2=C(C=C1)C(=O)C3=CC=CC=C3N2CCCN)C
# How it was run: as §1
# [6] = compound: CC1=C(C=C(C=C1)NC(=O)C2=CC(=CC=C2)C(C)(C)C#N)NC3=CC4=C(C=C3)N=CN(C4=O)C
# How it was run: as §1
# [7] = compound: CC1=C(C=C(C=C1)NC(=O)C2=CC(=CC=C2)N(C)C)NC(=O)C3=CC=C(C=C3)O
# How it was run: as §1
# [8] = compound: CC1=CC=C(C=C1)SC2=C3C=C(SC3=CN=C2)C(=O)N
# How it was run: as §1
# vemurafenib = compound: CCCS(=O)(=O)Nc1ccc(F)c(C(=O)c2c[nH]c3ncc(-c4ccc(Cl)cc4)cc23)c1F [vemurafenib]
# How it was run: as §1
# [9] = compound: CCCS(=O)(=O)Nc1ccc(F)c(C(=O)c2c[nH]c3ncc(Cl)cc23)c1F
# How it was run: as §1
# barasertib = compound: CCN(CCCOc1ccc2c(Nc3cc(CC(=O)Nc4cccc(F)c4)[nH]n3)ncnc2c1)CCOP(=O)(O)O [barasertib]
# How it was run: as §1
# [10] = compound: CC[C@@H]1C(=O)N(C)c2cnc(Nc3ccc(C(=O)NC4CCN(C)CC4)cc3OC)nc2N1C1CCCC1
# How it was run: as §1
# volasertib = compound: CC[C@@H]1C(=O)N(C)c2cnc(Nc3ccc(C(=O)N[C@H]4CC[C@H](N5CCN(CC6CC6)CC5)CC4)cc3OC)nc2N1C(C)C [volasertib]
# How it was run: as §1
# [11] = compound: CCn1c(C(=O)N(C2CC2)C2CC2)cc2c3c(ncn3C)c(Nc3cc(C)n(C)n3)nc21
# How it was run: as §1
# [12] = compound: CCn1cc(-c2ccnc3[nH]c(-c4cccc(CN(C)C)c4)cc23)c(-c2ccc(NC(=O)N(C)C)cc2)n1
# How it was run: as §1
# [13] = compound: CN1CCC(CNc2ccc3ncc(-c4cccc(OC(F)(F)F)c4)n3n2)CC1
# How it was run: as §1
# saracatinib = compound: CN1CCN(CCOc2cc(OC3CCOCC3)c3c(Nc4c(Cl)ccc5c4OCO5)ncnc3c2)CC1 [saracatinib]
# How it was run: as §1
# sotrastaurin = compound: CN1CCN(c2nc(C3=C(c4c[nH]c5ccccc45)C(=O)NC3=O)c3ccccc3n2)CC1 [sotrastaurin]
# How it was run: as §1
# Chain of UniProt P36969 (P36969 whole entry, looked up): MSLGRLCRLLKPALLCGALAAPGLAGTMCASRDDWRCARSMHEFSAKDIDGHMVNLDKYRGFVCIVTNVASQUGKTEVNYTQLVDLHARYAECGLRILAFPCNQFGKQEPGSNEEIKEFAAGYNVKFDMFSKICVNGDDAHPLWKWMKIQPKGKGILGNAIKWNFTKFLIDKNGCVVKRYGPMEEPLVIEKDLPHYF
# Chain of UniProt Q9Y2X7 (Q9Y2X7 whole entry, looked up): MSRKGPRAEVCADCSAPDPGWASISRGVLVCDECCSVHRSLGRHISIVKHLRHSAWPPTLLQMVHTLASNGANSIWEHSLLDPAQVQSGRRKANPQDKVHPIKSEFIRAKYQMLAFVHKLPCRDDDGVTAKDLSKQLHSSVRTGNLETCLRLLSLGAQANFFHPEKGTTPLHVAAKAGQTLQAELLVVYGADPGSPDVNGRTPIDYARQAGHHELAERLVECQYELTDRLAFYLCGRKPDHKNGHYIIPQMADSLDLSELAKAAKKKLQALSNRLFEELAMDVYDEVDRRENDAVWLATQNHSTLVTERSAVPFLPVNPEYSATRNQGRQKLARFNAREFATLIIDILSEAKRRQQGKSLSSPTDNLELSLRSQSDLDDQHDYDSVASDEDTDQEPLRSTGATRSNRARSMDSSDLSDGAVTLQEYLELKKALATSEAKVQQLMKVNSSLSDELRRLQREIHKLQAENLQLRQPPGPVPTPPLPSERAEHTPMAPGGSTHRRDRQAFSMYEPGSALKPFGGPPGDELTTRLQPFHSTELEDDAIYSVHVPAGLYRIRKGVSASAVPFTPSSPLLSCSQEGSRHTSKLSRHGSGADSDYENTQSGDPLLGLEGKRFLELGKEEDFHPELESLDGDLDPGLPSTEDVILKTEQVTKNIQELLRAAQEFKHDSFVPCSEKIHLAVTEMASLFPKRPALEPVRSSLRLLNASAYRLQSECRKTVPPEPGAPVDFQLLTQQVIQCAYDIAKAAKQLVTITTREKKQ
# Chain of UniProt O75367 (O75367 whole entry, looked up): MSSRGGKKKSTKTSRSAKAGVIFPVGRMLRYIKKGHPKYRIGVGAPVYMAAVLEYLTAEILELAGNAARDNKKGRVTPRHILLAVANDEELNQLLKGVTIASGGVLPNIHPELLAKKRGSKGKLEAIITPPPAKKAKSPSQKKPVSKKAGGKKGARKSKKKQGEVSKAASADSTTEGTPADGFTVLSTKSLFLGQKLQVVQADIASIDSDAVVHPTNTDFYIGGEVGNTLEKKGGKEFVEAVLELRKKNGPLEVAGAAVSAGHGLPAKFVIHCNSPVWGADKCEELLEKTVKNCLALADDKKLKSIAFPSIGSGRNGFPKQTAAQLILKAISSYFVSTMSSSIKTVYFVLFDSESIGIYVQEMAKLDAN
# Chain of UniProt Q13478 (Q13478 whole entry, looked up): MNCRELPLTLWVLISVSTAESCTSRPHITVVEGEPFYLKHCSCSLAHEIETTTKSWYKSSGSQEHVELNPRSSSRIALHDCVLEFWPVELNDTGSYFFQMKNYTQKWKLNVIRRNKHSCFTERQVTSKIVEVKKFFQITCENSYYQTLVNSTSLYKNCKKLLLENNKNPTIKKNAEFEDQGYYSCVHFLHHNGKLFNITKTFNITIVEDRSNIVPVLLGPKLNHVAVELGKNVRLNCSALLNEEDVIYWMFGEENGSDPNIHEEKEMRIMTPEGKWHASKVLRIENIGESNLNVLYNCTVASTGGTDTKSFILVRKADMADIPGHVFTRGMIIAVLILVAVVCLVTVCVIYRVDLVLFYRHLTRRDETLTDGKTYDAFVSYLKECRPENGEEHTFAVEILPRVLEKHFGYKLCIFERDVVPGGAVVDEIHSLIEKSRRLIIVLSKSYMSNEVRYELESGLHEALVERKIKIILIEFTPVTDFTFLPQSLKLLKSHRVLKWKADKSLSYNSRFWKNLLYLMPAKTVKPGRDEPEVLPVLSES
# Chain of UniProt Q7Z4V5 (Q7Z4V5 whole entry, looked up): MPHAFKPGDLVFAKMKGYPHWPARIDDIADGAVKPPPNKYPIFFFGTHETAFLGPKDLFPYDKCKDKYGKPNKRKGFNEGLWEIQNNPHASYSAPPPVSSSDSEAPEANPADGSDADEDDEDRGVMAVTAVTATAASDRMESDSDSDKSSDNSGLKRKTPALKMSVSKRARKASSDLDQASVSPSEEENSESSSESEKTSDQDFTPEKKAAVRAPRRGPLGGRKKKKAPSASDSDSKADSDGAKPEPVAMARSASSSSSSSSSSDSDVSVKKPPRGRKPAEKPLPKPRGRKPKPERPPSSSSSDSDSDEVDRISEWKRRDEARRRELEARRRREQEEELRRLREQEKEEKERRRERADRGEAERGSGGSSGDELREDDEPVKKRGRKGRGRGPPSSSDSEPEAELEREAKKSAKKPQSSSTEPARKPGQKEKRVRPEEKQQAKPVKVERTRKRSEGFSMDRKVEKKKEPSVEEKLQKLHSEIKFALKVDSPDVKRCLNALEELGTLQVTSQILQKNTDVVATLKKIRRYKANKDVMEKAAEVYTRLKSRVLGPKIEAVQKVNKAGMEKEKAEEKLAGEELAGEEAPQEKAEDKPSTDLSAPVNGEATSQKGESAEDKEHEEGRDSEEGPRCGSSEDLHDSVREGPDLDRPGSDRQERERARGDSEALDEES
# Chain of UniProt P41252 (P41252 whole entry, looked up): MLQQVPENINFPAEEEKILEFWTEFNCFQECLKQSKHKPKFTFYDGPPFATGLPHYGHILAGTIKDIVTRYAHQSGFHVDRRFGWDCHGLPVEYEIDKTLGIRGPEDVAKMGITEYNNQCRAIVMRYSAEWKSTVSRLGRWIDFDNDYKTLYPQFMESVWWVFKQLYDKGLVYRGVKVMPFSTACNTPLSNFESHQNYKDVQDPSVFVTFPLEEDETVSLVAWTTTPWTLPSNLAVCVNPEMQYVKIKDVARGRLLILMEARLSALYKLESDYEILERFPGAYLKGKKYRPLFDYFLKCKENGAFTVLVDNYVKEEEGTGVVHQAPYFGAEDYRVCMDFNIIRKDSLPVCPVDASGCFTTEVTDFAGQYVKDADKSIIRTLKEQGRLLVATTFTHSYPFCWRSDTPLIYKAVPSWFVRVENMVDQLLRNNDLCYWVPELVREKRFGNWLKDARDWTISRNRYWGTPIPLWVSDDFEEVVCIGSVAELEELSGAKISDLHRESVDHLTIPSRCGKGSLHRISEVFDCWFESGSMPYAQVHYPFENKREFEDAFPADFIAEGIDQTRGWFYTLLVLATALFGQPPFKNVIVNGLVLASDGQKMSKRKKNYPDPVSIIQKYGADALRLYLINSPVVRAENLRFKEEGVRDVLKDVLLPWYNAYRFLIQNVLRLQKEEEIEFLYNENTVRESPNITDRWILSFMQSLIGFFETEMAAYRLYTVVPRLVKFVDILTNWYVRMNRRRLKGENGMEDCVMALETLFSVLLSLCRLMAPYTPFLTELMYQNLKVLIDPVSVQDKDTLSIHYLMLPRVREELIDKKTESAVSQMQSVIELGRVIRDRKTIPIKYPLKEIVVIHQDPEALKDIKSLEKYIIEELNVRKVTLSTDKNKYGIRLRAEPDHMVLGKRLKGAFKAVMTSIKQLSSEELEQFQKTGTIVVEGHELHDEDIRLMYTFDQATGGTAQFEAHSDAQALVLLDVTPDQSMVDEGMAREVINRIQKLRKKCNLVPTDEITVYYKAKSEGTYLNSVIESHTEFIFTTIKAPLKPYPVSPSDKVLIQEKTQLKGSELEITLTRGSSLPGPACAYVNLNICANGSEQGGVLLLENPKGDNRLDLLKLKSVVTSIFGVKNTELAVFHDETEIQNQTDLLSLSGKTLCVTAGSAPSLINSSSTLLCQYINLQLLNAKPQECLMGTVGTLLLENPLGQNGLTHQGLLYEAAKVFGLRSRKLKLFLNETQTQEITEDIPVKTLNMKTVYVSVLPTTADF
# Chain of UniProt Q6DN03 (Q6DN03 whole entry, looked up): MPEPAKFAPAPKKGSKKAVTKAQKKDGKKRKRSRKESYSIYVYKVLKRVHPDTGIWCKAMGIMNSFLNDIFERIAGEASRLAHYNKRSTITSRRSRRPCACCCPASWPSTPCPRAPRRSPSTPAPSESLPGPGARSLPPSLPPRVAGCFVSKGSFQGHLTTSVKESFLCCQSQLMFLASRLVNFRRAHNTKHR
# Chain of UniProt Q13322 (Q13322 whole entry, looked up): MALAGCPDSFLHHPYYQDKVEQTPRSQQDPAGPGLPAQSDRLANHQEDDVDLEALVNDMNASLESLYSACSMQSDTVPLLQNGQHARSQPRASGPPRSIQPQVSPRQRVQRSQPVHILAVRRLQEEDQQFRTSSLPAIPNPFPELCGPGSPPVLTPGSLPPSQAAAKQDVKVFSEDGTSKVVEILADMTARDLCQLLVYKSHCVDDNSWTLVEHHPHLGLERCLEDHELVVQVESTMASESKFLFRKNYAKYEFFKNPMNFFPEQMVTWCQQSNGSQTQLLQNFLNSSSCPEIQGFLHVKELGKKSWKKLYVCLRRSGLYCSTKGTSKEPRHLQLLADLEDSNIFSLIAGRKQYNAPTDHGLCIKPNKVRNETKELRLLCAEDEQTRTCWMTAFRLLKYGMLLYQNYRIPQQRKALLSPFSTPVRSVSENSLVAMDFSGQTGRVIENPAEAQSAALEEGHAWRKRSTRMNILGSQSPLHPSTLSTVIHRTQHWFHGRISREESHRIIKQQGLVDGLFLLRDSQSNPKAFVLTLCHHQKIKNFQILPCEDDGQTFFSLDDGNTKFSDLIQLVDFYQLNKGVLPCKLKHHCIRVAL
# Chain of UniProt Q8NC54 (Q8NC54 whole entry, looked up): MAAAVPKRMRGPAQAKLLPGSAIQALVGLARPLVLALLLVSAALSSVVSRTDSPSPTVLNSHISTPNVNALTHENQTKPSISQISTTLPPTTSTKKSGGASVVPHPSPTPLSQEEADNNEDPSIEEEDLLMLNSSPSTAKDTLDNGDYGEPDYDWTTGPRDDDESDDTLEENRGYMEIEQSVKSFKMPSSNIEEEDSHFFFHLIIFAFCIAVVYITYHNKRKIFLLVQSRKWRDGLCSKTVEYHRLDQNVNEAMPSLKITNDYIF
Target,log2 fold change (ibrutinib),log2 fold change [1],log2 fold change (ralimetinib),log2 fold change [2],log2 fold change [3],log2 fold change [4],log2 fold change [5],log2 fold change [6],log2 fold change [7],log2 fold change [8],log2 fold change (vemurafenib),log2 fold change [9],log2 fold change (barasertib),log2 fold change [10],log2 fold change (volasertib),log2 fold change [11],log2 fold change [12],log2 fold change [13],log2 fold change (saracatinib),log2 fold change (sotrastaurin)
HK1 isoform 2 (UniProt P19367),-0.007,0.005,-0.008,0.021,-0.029,-0.029,0.025,0.023,0.016,0.008,0.009,0.003,0.012,-0.023,-0.004,0.014,-0.008,-0.013,-0.015,0.004
IARS (UniProt P41252),-0.015,-0.001,0.037,0.035,0.029,-0.016,0.012,-0.04,0.05,0.029,0.004,0.011,0.026,-0.086,-0.079,0.048,0.044,-0.111,0.006,0.014
KEAP1 (UniProt Q14145),0.014,0.001,0.017,-0.014,-0.015,-0.026,-0.049,0.012,0.019,-0.024,0.014,0,0.01,-0.008,-0.001,-0.016,-0.017,0.044,-0.018,0.033
KCT2 (UniProt Q8NC54),0.025,0.018,0.038,-0.076,-0.015,0.008,-0.034,-0.025,0.004,-0.024,0.046,0.023,0.127,0.054,-0.001,-0.038,-0.374 (active),0.153,0.089,0.038
KCTD20 (UniProt Q7Z5Y7),0.109,0.071,0.099,-0.009,0.044,0.062,0.034,-0.001,0.105,-0.051,0.17,0.02,0.052,0.046,0.007,-0.055,0.018,-0.037,0.048,0.025
IFNGR1 (UniProt P15260),-0.033,-0.12,-0.018,-0.256,-0.014,0.162,-0.077,0.017,0.073,-0.213,0.182,-0.07,-0.051,0.234,0.08,-0.153,-0.641 (active),0.331,0.032,-0.018
HIST2H2BC (UniProt Q6DN03),0.003,-0.052,-0.013,0.003,-0.055,0.066,0.029,-0.001,0.032,0.031,-0.261,0.026,-0.029,-0.05,0.013,0.033,0.291 (active),-0.024,0,-0.01
GRB10 (UniProt Q13322),0.015,-0.039,-0.006,-0.032,0.014,0.04,-0.015,-0.032,-0.006,0.066,0.001,0.051,0.054,-0.054,-0.103,0.012,-0.023,0.016,-0.082,0.028
GIT1 (UniProt Q9Y2X7),0.075,-0.002,-0.042,0.033,-0.004,-0.074,-0.012,0.044,-0.007,0.024,-0.073,0.028,-0.008,-0.044,-0.043,-0.007,0.132,0.046,0,0.012
GPX4 (UniProt P36969),-0.013,0.01,0.011,0.018,-0.004,0.006,-0.002,0.014,0.003,0.039,-0.003,0.025,-0.002,-0.068,-0.038,0.013,0.027,-0.079,0.02,0.012
IL18R1 (UniProt Q13478),-0.177,0.117,-0.261,-0.463,0.053,-0.066,-0.031,0.061,0.15,0.097,0.074,-0.026,0.061,0.087,0.044,-0.184,-0.284,0.085,0.023,-0.064
IARS2 (UniProt Q9NSE4),-0.006,-0.008,-0.005,0.007,-0.025,-0.031,0.016,0.005,0.013,-0.031,-0.007,-0.005,0.037,-0.003,0.312 (active),-0.013,0.198,-0.032,-0.002,0.003
H2AFY (UniProt O75367),0.051,-0.056,-0.025,-0.043,0,-0.003,-0.148,-0.053,-0.033,-0.001,-0.042,0.013,0.094,0.131,-0.036,-0.001,-0.059,0.056,-0.077,0.104
HDGFL2 isoform 2 (UniProt Q7Z4V5),-0.033,-0.002,-0.01,-0.049,0.011,-0.015,-0.026,0.022,0.021,-0.044,0.016,-0.003,-0.01,0.064,0.052,-0.066,-0.417 (active),0.196,-0.015,0.038
GSTM4 (UniProt Q03013),-0.139,-0.006,-0.013,-0.051,-0.079,0.096,0.037,-0.136,-0.027,0.042,0.055,0.034,-0.044,0.024,0.03,0.009,-0.114,0.038,-0.13,-0.05
HDAC10 (UniProt Q969S8),-0.038,0.019,-0.106,0.144,-0.207,-0.11,-0.088,0.037,0.022,0.017,0.142,-0.093,0.009,-0.052,-0.056,-0.117,-0.026,0.02,-0.052,-0.069

# Source: the supplement of paper PMC10849652
